Results as given in PubChem BioAssay (EPA / NIEHS).
Inconclusive results are not listed. Calls of active or inactive are those of the source. Rule for the calls, unless noted: active = hit-call score of the fitted dose curve at least 0.9, where 1 is the maximum; inactive = score below 0.9.

What was measured:
[1] = CCTE_Mundy_HCI_Cortical_Synap_Neur_Matur_NeuriteSpotCountPerNeuriteLength: CCTE's Synaptogenesis and Neurite Maturation Assay in rat cortical cells for Neurite Spot Count per Neurite Length, Mundy Lab (AID 2284210)
Outline: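 Rat primary cortical cultures, AraC added at DIV 5 to suppress glia; chemical exposure from DIV 7 to DIV 12. Fixed cells stained for MAP2 and synaptophysin plus Hoechst; synaptophysin puncta per neurite length quantified by high-content imaging, relative to DMSO.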

[2] = CCTE_Mundy_HCI_Cortical_Synap_Neur_Matur_BPCount: CCTE's Synaptogenesis and Neurite Maturation Assay in rat cortical cells for Branch Point Count, Mundy Lab (AID 2284211)
Outline: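 Branch point number is quantified by automated imaging of fluorescently labelled neurites and synapses in rat primary cortical neurons exposed from DIV 7 to DIV 12. Activity is analysed relative to DMSO negative control.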

[3] = CCTE_Mundy_HCI_Cortical_NOG_NeuriteCount: CCTE's Neurite Outgrowth Assay in rat cortical cells for Neurite Count, Mundy Lab (AID 2284212);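 note: cells fixed about two days after chemical exposure began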
Outline: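 Neurite number per cell from high-content imaging of betaIII-tubulin immunostaining, with Hoechst nuclear counterstain.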

[4] = CCTE_Mundy_HCI_Cortical_NOG_NeuriteLength: CCTE's Neurite Outgrowth Assay in rat cortical cells for Neurite Length, Mundy Lab (AID 2284213);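 note: neurites imaged about 48 to 50 h after chemical exposure began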
Outline: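 Neurite length was read by high-content imaging of βIII-tubulin-labelled neurites in rat primary cortical cultures. Activity was fitted relative to DMSO.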

[5] = CCTE_Mundy_HCI_Cortical_Synap_Neur_Matur_NeuriteLength: CCTE's Synaptogenesis and Neurite Maturation Assay in rat cortical cells for Neurite Length, Mundy Lab (AID 2284214)
Outline: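 Rat primary cortical cells were plated, treated with AraC at DIV 5 to arrest glial growth, then chemical-dosed with media change at DIV 7 through DIV 12. Fixed cells stained for MAP2, synaptophysin and Hoechst; neurite length quantified by high-content imaging.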

[6] = CCTE_Mundy_HCI_Cortical_Synap_Neur_Matur_NeuriteSpotCountPerNeuron: CCTE's Synaptogenesis and Neurite Maturation Assay in rat cortical cells for Neurite Spot Count per Neuron Count, Mundy Lab (AID 2284215)
Outline: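 Rat primary cortical cultures given AraC at DIV 5, dosed from DIV 7 to DIV 12 with media change. Fixed, stained for MAP2, synaptophysin and Hoechst; neurite-associated synaptophysin puncta per neuron quantified by high-content imaging versus DMSO.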

[7] = CCTE_Mundy_HCI_Cortical_Synap_Neur_Matur_SynapseCount: CCTE's Synaptogenesis and Neurite Maturation Assay in rat cortical cells for Synapse Count, Mundy Lab (AID 2284218)
Outline: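 Rat primary cortical cells in 96-well plates received AraC at DIV 5 and were dosed with chemicals at DIV 7 with media change, through DIV 12 (288.33 h). Synapses per neuron counted by high-content imaging of MAP2/synaptophysin/Hoechst staining, versus DMSO baseline.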

[8] = CCTE_Mundy_HCI_hN2_NOG_NeuriteCount: CCTE's Neurite Outgrowth Assay in human hN2 cells for Neurite Count, Mundy Lab (AID 2284219; active = hit-call score of the fitted dose curve at least 0.9, where 1 is the maximum)
Outline: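 In this morphology assay, hNP1-derived neurons received test chemical 2 h post-plating and were fixed two days later in warm paraformaldehyde/sucrose containing Hoechst 33342. Neurites, labelled by rabbit anti-βIII-tubulin (1:800) and Alexa Fluor-488 (1:500), were counted automatically.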

[9] = CCTE_Mundy_HCI_hN2_NOG_NeuriteLength: CCTE's Neurite Outgrowth Assay in human hN2 cells for Neurite Length, Mundy Lab (AID 2284220; active = hit-call score of the fitted dose curve at least 0.9, where 1 is the maximum)
Outline: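 Read-out is neurite length from high-content imaging of βIII-tubulin/Alexa Fluor-488-labelled neurons, referenced to DMSO controls.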

[10] = CCTE_Mundy_HCI_hN2_NOG_NeuronCount: CCTE's Neurite Outgrowth Assay in human hN2 cells for Neuron Count, Mundy Lab (AID 2284221; active = hit-call score of the fitted dose curve at least 0.9, where 1 is the maximum)
Outline: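 Read-out is the number of betaIII-tubulin-positive neurons imaged by automated high-content analysis, with DMSO as negative control.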

[11] = CCTE_Mundy_HCI_Cortical_Synap_Neur_Matur_NeuriteCount: CCTE's Synaptogenesis and Neurite Maturation Assay in rat cortical cells for Neurite Count, Mundy Lab (AID 2284222)
Outline: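 Rat primary cortical cells; AraC added at DIV 5, chemicals dosed with media change at DIV 7 through DIV 12. MAP2/synaptophysin/Hoechst immunostaining, high-content imaging of neurite number; fitted relative to DMSO.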

[12] = CCTE_Mundy_HCI_Cortical_Synap_Neur_Matur_CellBodySpotCount: CCTE's Synaptogenesis and Neurite Maturation Assay in rat cortical cells for Cell Body Spot Count, Mundy Lab (AID 2284223)
Outline: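 Primary rat cortical cultures, AraC added at DIV 5; dosed DIV 7 through DIV 12 […]. Fixed, stained for MAP2 and synaptophysin with Hoechst; cell body-associated synaptophysin puncta per neuron counted by high-content imaging, loss vs DMSO.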

[13] = CCTE_Mundy_HCI_hNP1_Pro_ResponderAvgInten: CCTE's Proliferation Assay in human neuroprogenitor cells, Mundy Lab (AID 2284224; active = hit-call score of the fitted dose curve at least 0.9, where 1 is the maximum;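 note: human neural progenitor cells hNP1 derived from WA09 embryonic stem cells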)
Outline: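 Proliferation read as average intensity of BrdU-positive cells, imaged at 26.25 h post-dosing: chemical exposure started after 40–44 h culture, BrdU during final 4 h, paraformaldehyde fixation. Positive-direction fit relative to DMSO.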

[14] = UKN2_HCS_IMR90_cell_viability: Viability Assessment in the University of Konstanz (UKN) Leist Lab Neural Crest Cell Migration Assay in human induced IMR90 Pluripotent Stem Cells (UKN2) (AID 2284233);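 note: viability of neural crest cells differentiated from IMR90 iPSC measured by calcein-AM fluorescence imaging; cells exposed to compound for 24 h after a 24 h migration phase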
Outline: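 Neural crest cells derived from IMR90 iPSC migrate into a stopper-free zone for 24 h in EGF/FGF medium, then are exposed to compound for 24 h. Viability assessed by calcein-AM and Hoechst staining with high-content imaging, fitted bidirectionally versus DMSO.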

[15] = CCTE_Mundy_HCI_Cortical_NOG_BPCount: CCTE's Neurite Outgrowth Assay in rat cortical cells for Branch Point Count, Mundy Lab (AID 2284237);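 note: branch points counted about two days after chemical exposure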
Outline: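 Measured 50.33 h after dosing, this morphology endpoint uses rat primary cortical cultures labelled for betaIII-tubulin. Branch points are quantified by high-content imaging, with DMSO as negative control and baseline.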

[16] = CCTE_Mundy_HCI_hNP1_Casp3_7: CCTE's Caspase-Glo 3/7 Assay in human neuroprogenitor cells for Apoptosis, Mundy Lab (AID 2284240)
Outline: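 Luminescent caspase-3/7 readout, 26.5 h post-dose, in human neural progenitor cells from WA09 embryonic stem cells. Cells grew 40–44 h at 37 °C, 5% CO2 before chemical addition. Activity analysed as signal increase over DMSO baseline.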

[17] = CCTE_Mundy_HCI_hNP1_CellTiter: CCTE's Cell Titer-Glo 2 Assay in human neuroprogenitor cells for Viability, Mundy Lab (AID 2284241; active = hit-call score of the fitted dose curve at least 0.9, where 1 is the maximum)
Outline: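 Viability read as luminescent ATP content (CellTiter-Glo, 30 min room temperature) twenty-four hours after dosing, relative to DMSO. Cells: WA09-derived hNP1 neuroprogenitors on poly-L-ornithine/laminin, plated 40 to 44 hours before chemical.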

[18] = CCTE_Mundy_HCI_Cortical_Synap_Neur_Matur_NeuronCount: CCTE's Synaptogenesis and Neurite Maturation Assay in rat cortical cells for Neuron Count, Mundy Lab (AID 2284242; active = hit-call score of the fitted dose curve at least 0.9, where 1 is the maximum;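 note: hits reduce neuron count versus DMSO baseline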)
Outline: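 Rat primary cortical cells received AraC at DIV 5 to arrest glia, then were dosed with chemicals at DIV 7 through DIV 12. Fixed cells were stained for nuclei, MAP2 and synaptophysin, and neurons were counted by high-content imaging relative to DMSO.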

[19] = IUF_NPC2c_oligodendrocyte_migration_120hr: Leibniz Research Institute for Environmental Medicine (IUF) 120-hour Neural Progenitor Cell Migration Assay for Oligodendrocyte Migration (NPC2c) (AID 2284297);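 note: O4-positive oligodendrocyte migration distance divided by radial glia migration distance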
Outline: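 Human fetal neural progenitor spheres (0.3 mm) are plated on poly-D-lysine/laminin in N2 differentiation medium and exposed for 120 h, with half-medium renewal at day 3. Oligodendrocyte (O4+) migration distance comes from ICC imaging, normalised to radial glia migration.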

[20] = IUF_NPC2a_radial_glia_migration_120hr: Leibniz Research Institute for Environmental Medicine (IUF) 120-hour Neural Progenitor Cell Migration Assay for Radial Glia Migration (NPC2a) (AID 2284298)
Outline: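 Human fetal-cortex neural progenitor spheres (0.3 mm) plated on poly-D-lysine/laminin in N2 differentiation medium, exposed 120 h at 37C with half-medium renewal at day 3. Radial glia migration distance (um) measured from Hoechst-stained nuclei images; DMSO baseline.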

[21] = IUF_NPC2a_radial_glia_migration_72hr: Leibniz Research Institute for Environmental Medicine (IUF) 72-hour Neural Progenitor Cell Migration Assay for Radial Glia Migration (NPC2a) (AID 2284299)
Outline: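 Human fetal cortex (GW 16-19) neural progenitor spheres, 0.3 mm, plated on poly-D-lysine/laminin in N2 differentiation medium with compound from day 0. Radial glia migration distance (um, sphere core edge to migration edge) measured manually in four directions on 72 h brightfield images; well mean used.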

[22] = IUF_NPC2b_neuronal_migration_120hr: Leibniz Research Institute for Environmental Medicine (IUF) 120-hour Neural Progenitor Cell Migration Assay for Neuron Migration (NPC2b) (AID 2284300)
Outline: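 0.3 mm hNPC spheres on poly-D-lysine/laminin in N2 differentiation medium exposed 120 h, half-medium refresh day 3; 7 concentrations, DMSO max 0.1%. Neuron (TUBB3) distance from sphere core by ICC imaging, normalised to radial glia migration.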

[23] = IUF_NPC3_neuronal_differentiation_120hr: Leibniz Research Institute for Environmental Medicine (IUF) 120-hour Neuronal Differentiation Assay (NPC3) (AID 2284301)
Outline: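 Human fetal (GW 16-19) neural progenitor spheres (0.3 mm) plated on poly-D-lysine/laminin in N2 differentiation medium, exposed 120 h at 37C with half-medium renewal day 3; 7 concentrations. TUBB3+ cells as % of Hoechst nuclei, CNN-identified; DMSO baseline.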

[24] = IUF_NPC4_neurite_length_120hr: Leibniz Research Institute for Environmental Medicine (IUF) 120-hour Neuronal Morphology Assay for Neurite Length (NPC4) (AID 2284302)
Outline: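 Human fetal neural progenitor spheres (0.3 mm) plated on poly-D-lysine/laminin in N2 differentiation medium, exposed from day 0 for 120 h with half-medium refresh at day 3, 37C. Mean neurite length (um) of TUBB3-positive neurons from skeletonized immunostaining images; DMSO ≤0.1%.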

[25] = IUF_NPC4_neurite_area_120hr: Leibniz Research Institute for Environmental Medicine (IUF) 120-hour Neuronal Morphology Assay for Neurite Area (NPC4) (AID 2284305; active = hit-call score of the fitted dose curve at least 0.9, where 1 is the maximum)
Outline: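 Human fetal neural progenitor spheres (0.3 mm) plated on poly-D-lysine/laminin in N2 differentiation medium, exposed 120 h (7 concentrations, DMSO ≤0.1%, half-medium refresh day 3). Fixed, TUBB3 immunostained; mean neurite area per neuron by Omnisphero skeletonization.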

[26] = IUF_NPC2-5_cytotoxicity_72hr: Cytotoxicity Assessment at 72 hours in the Leibniz Research Institute for Environmental Medicine (IUF) Neural Progenitor Cell Migration and Differentiation Assay for Cytotoxicity (NPC2-5) (AID 2284306; active = hit-call score of the fitted dose curve at least 0.9, where 1 is the maximum;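 note: LDH release into supernatant measured by resorufin fluorescence marking membrane damage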)
Outline: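 Human fetal primary neural progenitor spheres (0.3 mm) plated on poly-D-lysine/laminin in N2 differentiation medium, exposed from day 0 at 37C. LDH-dependent resazurin-to-resorufin fluorescence in supernatant at 72 h; 7 concentrations, DMSO at most 0.1%.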

[27] = IUF_NPC2-5_cytotoxicity_120hr: Cytotoxicity Assessment at 120 hours in the Leibniz Research Institute for Environmental Medicine (IUF) Neural Progenitor Cell Migration and Differentiation Assay (NPC2-5) (AID 2284307; active = hit-call score of the fitted dose curve at least 0.9, where 1 is the maximum)
Outline: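 Human fetal (GW 16-19) neural progenitor spheres (0.3 mm) plated on poly-D-lysine/laminin in N2 differentiation medium, exposed 120 h with half-medium renewal at day 3; 7 concentrations plus solvent control, DMSO ≤0.1%. LDH release in supernatant read by resorufin fluorescence.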

[28] = IUF_NPC2-5_cell_number_120hr: Cell Number Assessment at 120 hours in the Leibniz Research Institute for Environmental Medicine (IUF) Neural Progenitor Cell Migration and Differentiation Assay (NPC2-5) (AID 2284308);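 note: count of Hoechst-stained nuclei in migration zone around plated human neural progenitor spheres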
Outline: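 Human fetal neural progenitor spheres (0.3 mm) plated on poly-D-lysine/laminin in N2 differentiation medium, exposed five days across 7 concentrations with half-medium refresh at day 3. Hoechst-positive nuclei counted in migration area at 120 h, relative to DMSO.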

[29] = IUF_NPC2-5_viability_120hr: Viability Assessment at 120 hours in the Leibniz Research Institute for Environmental Medicine (IUF) Neural Progenitor Cell Migration and Differentiation Assay (NPC2-5) (AID 2284312)
Outline: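 Human fetal neural progenitor spheres (0.3 mm) plated on poly-D-lysine/laminin in N2 differentiation medium, exposed 120 h with half-medium refresh at day 3. Viability by alamar blue resazurin fluorescence; 7 concentrations, DMSO max 0.1%.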

Measured: AC50

C[n+]1ccc(-c2cc[n+](C)cc2)cc1
inactive: [1] | [8] | [9] | [14] | [16] | [17] | [19] | [21] | [22] | [23] | [24] | [25] | [26] | [27] | [28] | [29]
active: [2] 0.947 µM | [3] 29.6 µM | [4] 29.8 µM | [5] 0.966 µM | [6] 0.989 µM | [7] 1.01 µM | [10] 50 µM | [11] 1.21 µM | [12] 14.4 µM | [13] 85.1 µM | [15] 50 µM | [18] 0.763 µM | [20] 1.98 µM
